Compound activity deposited in PubChem by National Center for Advancing Translational Sciences (NCATS).
HT1080 IDH1KD tx – toxicity to HT-1080 IDH1 knockdown cells (counter line); 360,000 tested, 2% active; HT-1080 IDH1 knockdown viability, ATP luminescence, 48 h; Potency, µM (titrated, usually from 46.1 µM), for the others: top-dose activity, negative = toxicity, hits mostly cytotoxic;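 further: 0% = DMSO wells and -100% = cell-free medium wells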
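Knockdown cells (IDH1KD HT-1080) received compounds 2 h after plating at 750 cells/well and were kept 48 h at 37 °C in 5% FBS RPMI. A CellTiter-Glo luminescence read gave % activity for curve fitting.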
TGFb inhibitor – TGF-b pathway inhibition | HepG2 CAGA-GFP TGF-b/SMAD3 reporter, GFP fluorescence, 18 h; TGF-beta stimulated, 500 pg/mL final | Potency, µM (highest dose often 46.1 µM), for the others: at the top dose activity, negative = inhibition, usual class: inhibitors | 410,000 tested, 1.2% active | AID 588855; further: on the % scale 0 is the no-effect control and ±100 the full control effect; nearly all actives have a fitted effect of over 65% in size
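Inhibition was scored as loss of TGF-beta-induced (500 pg/mL final, 18 hours, 37 degrees C) GFP in HEPG2 cells carrying a CAGA-GFP reporter, in DMEM with 1% FBS. Well GFP was summed per cell; Activity was normalised to unstimulated and stimulated DMSO wells, then concentration-response fitting.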
HT1080NT lethal – kills 2HG-producing HT-1080-NT fibrosarcoma cells; Potency, µM (top dose mostly 46.1 µM), for the others: at the top dose activity, negative = less viability, most hits filed as cytotoxic; 360,000 tested, 1.6% active; HT-1080-NT fibrosarcoma viability, CellTiter-Glo ATP luminescence, 48 h;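 further: NT is the 2HG producing partner of a matched IDH1 knockdown line; 0% = DMSO-treated cells and -100% = media-only wells without cells; nearly all actives have a fitted effect of over 55% in size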
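HT-1080-NT; 750 cells/well; 5% FBS RPMI; 48 h compound, 37 degrees C; CellTiter-Glo luminescence; curve fitting and curve-class assignment.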
HepG2 viability – kills HepG2 cells in TGF-b inhibitor counter-screen | HepG2 CAGA-GFP viability, ATP luminescence, 18 h | Potency, µM (series often up to 46.1 µM), inactives show top-dose activity change, negative = cytotoxicity, actives largely listed as cytotoxic | 410,000 tested, 0.76% active
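HepG2 CAGA-GFP cells (1000/well, DMEM with 1% FBS) received compound, then TGF-beta at 500 pg/mL final, and were incubated 18 hours at 37 degrees C. Viability was read by CellTiter-Glo luminescence. Media-only wells were set as complete cell-killing and DMSO as no toxicity.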
TDP1 cell noCPT – qHTS for Inhibitors of human tyrosyl-DNA phosphodiesterase 1 (TDP1): qHTS in cells in absence of CPT | 420,000 tested, 15% active | Potency, µM (titrated, usually from 46.2 µM), inactives show at the highest dose activity change, negative = growth inhibition, most hits filed as inhibitors | AID 686978, 2013 | DT40 Tdp1-/- hTDP1 cells, no CPT, ATP luminescence, 48 h; further: on the % scale 0 is the no-effect control and ±100 the full control effect; nearly all actives have a fitted effect of over 55% in size
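Chicken DT40 Tdp1-/- cells complemented with human TDP1, screened without camptothecin (DMSO vehicle only), 400 cells/well. Compounds pin-transferred, cells incubated at 37 °C for at least 48 hr. Growth read as ATP-dependent luminescence (CellTiter-Glo, 30 min at RT).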
TDP1 cell CPT – growth inhibition of DT40 Tdp1-/-;hTDP1 cells with camptothecin (screen for TDP1 inhibitors) | chicken DT40 Tdp1-/-;hTDP1 cells + 20 nM CPT, ATP luminescence, 48 h | 420,000 tested, 12% active | Potency, µM (top dose mostly 46.2 µM), inactives show at the top dose activity change, negative = growth inhibition, most hits filed as inhibitors; further: on the % scale 0 is the no-effect control and ±100 the full control effect; nearly all actives have a fitted effect of over 55% in size
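Cell growth measured by CellTiter-Glo luminescence after a minimum 48 h, 37 C compound exposure with 20 nM CPT in Tdp1-knockout DT40 cells stably expressing hTDP1, seeded 400/well; qHTS titration format.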
The depositor's hits bear a star; ? = inconclusive; nt = not tested or not shown. Hits are enriched below; roughly 17% of the tested compounds scored in any of these assays. The call rests on the fitted dose curve; in most records, active means well fitted curve in the direction sought with a large enough effect; inconclusive means small, poorly fitted or top-dose-only effect, or another doubt; inactive means no such curve, though single readings can be large; an effect the other way counts as inactive or inconclusive. Potency means the concentration at half of the fitted maximal effect.

SMILES | HT1080 IDH1KD tx | TGFb inhibitor | HT1080NT lethal | HepG2 viability | TDP1 cell noCPT | TDP1 cell CPT
OC(CNC1CCCCC1)CON=C1CCSc2c(Cl)cccc21 (stereo unspecified) | ? | ? | -22% | -112% | 8.2µM* | 23µM*
Cc1cc(C)cc(NC(=O)CC2Oc3ccc(C)cc3NC2=O)c1 (stereo unspecified) | 4% | 1% | 15% | -1% | -5% | 1%
CCOC(=O)c1c(-c2ccccc2)oc2ccc(OCc3cccc(Br)c3)cc12 | nt | 17% | nt | -1% | -28% | -13%
N#Cc1ccc(-c2ccc(OCC3CNC(=O)O3)cc2)cc1 (stereo unspecified) | -1% | -21% | -13% | 16% | 13µM* | 8.2µM*
COc1cc(-c2cc(C(=O)Nc3cccc(S(=O)(=O)N(C)C)c3)c3ccccc3n2)cc(OC)c1OC | ? | -10% | ? | -16% | -24% | -2%
CCSc1nnc2c(n1)OC(c1sccc1C)N(C(C)=O)c1ccccc1-2 (stereo unspecified) | nt | ? | nt | -12% | 13µM* | ?
Nc1nonc1-c1nc2ccccc2n1Cc1ccc(F)cc1Cl | -2% | -10% | -2% | -13% | 21µM* | 21µM*
COC(=O)C1=C(N)Oc2cc(C)n(CC3CCCO3)c(=O)c2C1c1ccc(Cl)cc1 (stereo unspecified) | 0% | ? | 1% | 4% | ? | ?
O=[N+]([O-])c1cccc(-c2nc(-c3cccs3)c(-c3cccs3)[nH]2)c1 | ? | 0% | -17% | -36% | 21µM* | 21µM*
Cc1ccc(NC(=O)c2ccccc2Br)c(C(=O)c2ccccc2)c1 | nt | ? | nt | -29% | -30% | -14%
CCOc1ccc(CNC(=O)CCCn2c(=O)c3cccn3c3ccccc32)cc1 | nt | 0% | nt | -13% | ? | ?
Cc1cc(C)c2sc(N(CCN(C)C)C(=O)CCS(=O)(=O)c3ccccc3)nc2c1 | -6% | -33% | -12% | -94% | 18µM* | 23µM*
S=C(NCCCCN(Cc1ccc(Cl)cc1)c1ccc(Br)cn1)NCCCc1cnc[nH]1 | nt | ? | nt | -101% | -93% | 7.1µM*
NC(COCc1ccccc1)c1csc(Nc2ccccn2)n1 (stereo unspecified) | -5% | -5% | 4% | -28% | ? | 26µM*
CCCCOc1ccc(C(C)NC(=O)CN2C(=O)CSc3ccc(S(=O)(=O)N4CCOCC4)cc32)cc1 (stereo unspecified) | nt | ? | nt | -37% | 23µM* | ?
O=C(Nc1ccc(Cl)cc1)Nc1ccc(N2CCCC2)c(S(=O)(=O)Nc2ccccc2Cl)c1 | 6.5µM* | ? | ? | -32% | 5.2µM* | 5.2µM*
CCCCCCCc1ccc(C2NC(=S)NC3=C2C(=O)c2ccccc23)cc1 (stereo unspecified) | 3% | -16% | 3% | -6% | ? | 16µM*
CCOC(=O)CSc1nc(C)cc(C)c1C#N | -2% | 1% | -2% | -20% | -20% | 5%
Cc1cc(NCc2ccccc2)nc(-c2ccccc2O)n1 | -23% | ? | -15% | -30% | ? | ?
O=C(CSc1nnc(SCc2ccccc2)s1)N/N=C/c1ccc(Cl)cc1Cl | 12% | -4% | 14% | 24% | ? | -24%
Clc1cccc(CNc2cc(-c3ccccc3)nc3nncn23)c1 | nt | ? | nt | -65% | 15µM* | 15µM*
Cc1ccc(-n2nc(C)c3c(C(=O)O)cc(C)nc32)cc1 | nt | -8% | nt | -10% | 7% | 6%
COc1ccc(-c2ccnc3nc(N4CCN(c5ccccc5)CC4)nn23)cc1 | -12% | -2% | 1% | 2% | 21µM* | ?
CNC(=S)N/N=C/c1cccc(OCc2ccccc2F)c1 | -15% | ? | ? | -32% | 23µM* | ?
c1ccc(CN2CCC(Nc3nc(-c4cccs4)nc4ccccc34)CC2)cc1 | ? | ? | ? | -117% | 18µM* | 8.2µM*
SMILES | HT1080 IDH1KD tx | TGFb inhibitor | HT1080NT lethal | HepG2 viability | TDP1 cell noCPT | TDP1 cell CPT
COc1ccc2c(c1)[nH]c1c(=O)n(CCC3=CCCCC3)cnc12 | 11% | 20% | 10% | 9% | 23µM* | ?
CCn1c(SCC(=O)Nc2ccc(OC)c(OC)c2)nnc1-c1cccs1 | 4% | -24% | 0% | 11% | -16% | -17%
NC(=O)c1cc(NC(=O)c2cc(Br)c(Br)s2)cc(C(N)=O)c1 | 25% | 5% | 24% | -2% | 5% | 2%
O=C(Nc1ccccc1F)C1CCCN1S(=O)(=O)c1cccc2nsnc12 (stereo unspecified) | 11% | -13% | 4% | 8% | 24% | 8%
O=C(NCCCSc1ccccc1)c1cc(Br)ccc1O | 18µM* | ? | ? | -38% | ? | ?
O=[N+]([O-])c1ccc(O)c(/C=N/NC(=S)Nc2ccc(Cl)cc2Cl)c1 | 23µM* | ? | ? | -5% | 21µM* | 16µM*
COc1ccc(C(=O)/C=C/C(=O)N(CC(=O)NC2CCCCC2)Cc2cccs2)c(O)c1 | -11% | ? | -22% | -54% | 3.3µM* | 1.6µM*
CC(C)CCN(Cc1ccco1)S(=O)(=O)c1csc(C(N)=O)c1 | 0% | -3% | -5% | -19% | 23µM* | 18µM*
O=C(NCCc1ccc(F)cc1)c1ccc2c(=O)n3c(nc2c1)CCC3 | -14% | -30% | -7% | 8% | -36% | ?
Cc1ccc(S(=O)(=O)OCCC2=CC(=O)CCN2Cc2ccccc2)cc1 | 1% | -8% | 1% | -24% | ? | 16µM*
CCN1C(=O)[C@@H]2[C@@H](c3ccc(-c4ccc(C(C)=O)cc4)c(OC)c3)N3CCC[C@@]3(C(=O)OC)[C@@H]2C1=O | 0% | -2% | 0% | -13% | ? | ?
CCOC(=O)C1Nc2ccc(C(F)(F)F)cc2C2c3ccccc3CC12 (stereo unspecified) | ? | ? | ? | -101% | 16µM* | 18µM*
